The supplement of paper PMC9262897, “Low-cost anti-mycobacterial drug discovery using engineered E. coli” (Nature Communications, 2022)
Where a name gives a salt, the structure may show the parent alone. ± gives the standard deviation of the averaged measurements.

Key:
Test in all cases: growth (OD600 after 10 h); higher = more growth (less inhibition)
[1] = test system: E. coli TESEC Alr+ wild-type control; conditions: compound 0.1 mM; raw OD600 reference: median of DMSO wells 0.241, cell-free background 0.041
Experimental: (§1)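 TESEC Mtb Alr E. coli, or the Alr+ wild-type control, in 384-well plates with Prestwick library compounds at 0.1 mM and 1% DMSO, across arabinose induction levels of 1E3 to 1E7 nM. Growth is read as OD600 after 10 h at 37 °C in triplicate biological replicates.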

[2] = test system: E. coli TESEC Mtb Alr; conditions: compound 0.1 mM
Experimental: as §1

[3] = test system: E. coli TESEC Mtb Asd; conditions: compound 0.1 mM
Experimental: (§2)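 TESEC E. coli strains in which the native enzyme is deleted and replaced by arabinose-inducible Mtb Asd, DapB, CysH or TrpD, each grown in its selective medium. Strains were screened against the Prestwick library at 0.1 mM and 1% DMSO in 384-well format at low and high arabinose induction. Growth is read as OD600 after 10 h in triplicate.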

[4] = test system: E. coli TESEC Mtb DapB; conditions: compound 0.1 mM
Experimental: as §2

[5] = test system: E. coli TESEC Alr+ wild-type control; conditions: compound 0.1 mM; raw OD600 reference: median of DMSO wells 0.49, cell-free background 0.052
Experimental: (§3)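 TESEC Mtb Alr E. coli (ΔaraC ΔtolC ΔentC Δalr ΔdadX, arabinose-inducible Mtb Alr) or the Alr+ wild-type control strain, grown in defined M9-fructose medium without D-alanine in 96-well plates with Prestwick library compounds at 0.1 mM and 1% DMSO. Low Alr induction is 0.1 µM arabinose and high induction is 10 mM arabinose.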

[6] = test system: E. coli TESEC Mtb Alr; conditions: compound 0.1 mM; remark: listed apart in the source
Experimental: as §3

[7] = arabinose 1000 nM, raw OD600 reference: median of DMSO wells 0.294, cell-free background 0.041
[8] = arabinose 10000 nM, raw OD600 reference: median of DMSO wells 0.264, cell-free background 0.041
[9] = arabinose 100000 nM, raw OD600 reference: median of DMSO wells 0.201, cell-free background 0.041
[10] = arabinose 1000000 nM, raw OD600 reference: median of DMSO wells 0.193, cell-free background 0.041
[11] = arabinose 10000000 nM, raw OD600 reference: median of DMSO wells 0.146, cell-free background 0.041
[12] = arabinose induction (level): High, raw OD600 reference: median of DMSO wells 0.331, cell-free background 0.041
[13] = arabinose induction (level): Low, raw OD600 reference: median of DMSO wells 0.417, cell-free background 0.041
[14] = arabinose induction (level): High, raw OD600 reference: median of DMSO wells […], cell-free background 0.041
[15] = arabinose induction (level): Low, raw OD600 reference: median of DMSO wells 0.227, cell-free background 0.041
[16] = arabinose 100 nM, raw OD600 reference: median of DMSO wells 0.413, cell-free background 0.052
[17] = arabinose 10000000 nM, raw OD600 reference: median of DMSO wells […], cell-free background 0.052

SMILES | growth [1] | growth [2, 7] | growth [2, 8] | growth [2, 9] | growth [2, 10] | growth [2, 11] | growth [3, 12] | growth [3, 13] | growth [4, 14] | growth [4, 15] | growth [5] | growth [6, 16] | growth [6, 17]
CCc1cccc2c3c([nH]c12)C(CC)(CC(=O)O)OCC3 (centres undefined) [Etodolac] | 0.24 ± 0.0076 | 0.272 ± 0.0061 | 0.264 ± 0.01 | 0.162 ± 0.0052 | 0.147 ± 0.004 | 0.1376 ± 0.00061 | 0.276 ± 0.027 | 0.267 ± 0.017 | 0.195 ± 0.0073 | 0.261 ± 0.033 | 0.415 ± 0.021 | 0.409 ± 0.011 | 0.264 ± 0.013
CCOc1ccc2c(c1)C(C)=CC(C)(C)N2 [Ethoxyquin] | 0.183 ± 0.0075 | 0.283 ± 0.015 | 0.249 ± 0.007 | 0.192 ± 0.017 | 0.118 ± 0.0015 | 0.227 ± 0.067 | 0.353 ± 0.083 | 0.305 ± 0.042 | 0.196 ± 0.0042 | 0.205 ± 0.024 | 0.3809 ± 0.0031 | 0.408 ± 0.0097 | 0.167 ± 0.068
CSc1ccc2c(c1)N(CCC1CCCCN1C)c1ccccc1S2 (centres undefined) [Thioridazine hydrochloride] | 0.04013 ± 0.00015 | 0.0427 ± 0.0046 | 0.0393 ± 0.00064 | 0.04037 ± 0.00031 | 0.03907 ± 0.00012 | 0.04007 ± 5.8e-05 | 0.0505 ± 0.0013 | 0.0523 ± 0.0022 | 0.04803 ± 0.00029 | 0.0782 ± 0.052 | 0.0484 ± 0.00036 | 0.178 ± 0.21 | 0.05103 ± 0.00015
COc1ccc2[nH]c([S+]([O-])Cc3ncc(C)c(OC)c3C)nc2c1 (centres undefined) [Omeprazole] | 0.19 ± 0.0022 | 0.232 ± 0.0033 | 0.2749 ± 0.0018 | 0.168 ± 0.011 | 0.122 ± 0.0034 | 0.131 ± 0.0049 | 0.298 ± 0.04 | 0.388 ± 0.025 | 0.167 ± 0.0081 | 0.1748 ± 0.0014 | 0.409 ± 0.01 | 0.399 ± 0.016 | 0.263 ± 0.018
CC(C)(C)NC(=O)[C@H]1CC[C@H]2[C@@H]3CC[C@H]4NC(=O)C=C[C@]4(C)[C@H]3CC[C@]12C [Finasteride] | 0.121 ± 0.003 | 0.201 ± 0.015 | 0.201 ± 0.0065 | 0.133 ± 0.0022 | 0.0954 ± 0.00085 | 0.144 ± 0.0043 | 0.308 ± 0.064 | 0.268 ± 0.064 | 0.183 ± 0.0049 | 0.228 ± 0.006 | 0.351 ± 0.011 | 0.366 ± 0.022 | 0.182 ± 0.03
COCCOC(=O)C1=C(C)NC(C)=C(C(=O)OC/C=C/c2ccccc2)C1c1cccc([N+](=O)[O-])c1 (centres undefined) [Cilnidipine] | 0.275 ± 0.0065 | 0.333 ± 0.0093 | 0.304 ± 0.028 | 0.195 ± 0.022 | 0.14 ± 0.015 | 0.164 ± 0.0066 | 0.187 ± 0.016 | 0.319 ± 0.026 | 0.169 ± 0.0093 | 0.21 ± 0.025 | 0.518 ± 0.028 | 0.457 ± 0.0093 | 0.253 ± 0.026
C[C@H]1O[C@H](O[C@H]2[C@H](O)[C@@H](O)[C@@H](O[C@@H]([C@H](O)[C@@H](O)C=O)[C@H](O)CO)O[C@@H]2CO)[C@H](O)[C@@H](O)[C@@H]1N[C@H]1C=C(CO)[C@@H](O)[C@H](O)[C@H]1O [Acarbose] | 0.261 ± 0.0036 | 0.313 ± 0.0078 | 0.25 ± 0.005 | 0.244 ± 0.0037 | 0.182 ± 0.0045 | 0.145 ± 0.013 | 0.322 ± 0.026 | 0.476 ± 0.036 | 0.196 ± 0.018 | 0.236 ± 0.037 | 0.458 ± 0.0055 | 0.396 ± 0.013 | 0.3792 ± 0.0032
CN(C)CCN(Cc1ccc(Cl)cc1)c1ccccn1 [Chloropyramine hydrochloride] | 0.189 ± 0.0042 | 0.245 ± 0.0086 | 0.265 ± 0.0041 | 0.201 ± 0.0069 | 0.148 ± 0.0046 | 0.128 ± 0.006 | 0.171 ± 0.017 | 0.43 ± 0.013 | 0.185 ± 0.02 | 0.208 ± 0.016 | 0.432 ± 0.016 | 0.399 ± 0.0085 | 0.314 ± 0.012
Nc1ccc(S(=O)(=O)c2ccc(N)cc2)cc1 [Dapsone] | 0.256 ± 0.0028 | 0.282 ± 0.019 | 0.23 ± 0.0077 | 0.227 ± 0.019 | 0.1616 ± 0.0011 | 0.141 ± 0.0065 | 0.433 ± 0.092 | 0.339 ± 0.012 | 0.214 ± 0.0025 | 0.25 ± 0.058 | 0.491 ± 0.054 | 0.422 ± 0.01 | 0.367 ± 0.018
Nc1ccn([C@@H]2O[C@H](CO)[C@@H](O)C2(F)F)c(=O)n1 [Gemcitabine] | 0.1523 ± 0.0014 | 0.208 ± 0.012 | 0.193 ± 0.029 | 0.126 ± 0.012 | 0.116 ± 0.0036 | 0.164 ± 0.003 | 0.137 ± 0.0051 | 0.133 ± 0.0042 | 0.157 ± 0.0053 | 0.177 ± 0.035 | 0.51 ± 0.05 | 0.321 ± 0.018 | 0.217 ± 0.0091
CC(=O)[C@@]1(O)CC[C@H]2[C@@H]3C[C@H](C)C4=CC(=O)C=C[C@]4(C)[C@@]3(F)[C@@H](O)C[C@@]21C [Fluorometholone] | 0.235 ± 0.021 | 0.308 ± 0.011 | 0.248 ± 0.011 | 0.2 ± 0.018 | 0.13 ± 0.007 | 0.153 ± 0.0031 | 0.457 ± 0.013 | 0.428 ± 0.019 | 0.209 ± 0.0065 | 0.272 ± 0.017 | 0.447 ± 0.013 | 0.423 ± 0.007 | 0.334 ± 0.049
Nc1ccn([C@H]2CC[C@@H](CO)O2)c(=O)n1 [Zalcitabine] | 0.246 ± 0.0044 | 0.2977 ± 0.0013 | 0.279 ± 0.014 | 0.198 ± 0.035 | 0.172 ± 0.0063 | 0.1518 ± 0.00067 | 0.288 ± 0.037 | 0.407 ± 0.035 | 0.204 ± 0.015 | 0.24 ± 0.04 | 0.4783 ± 0.0003 | 0.409 ± 0.016 | 0.353 ± 0.02
CN[C@@H]1[C@@H](O[C@H]2O[C@H](CO)[C@@H](N)[C@H](O)[C@H]2O)OC2C[C@@H](N)[C@@H](O[C@H]3[C@H](O)[C@@H](O)[C@H](N)C[C@@H]3N)OC2[C@@H]1O (some centres undefined) [Apramycin] | 0.0408 ± 0.00099 | 0.045 ± 0.0037 | 0.03913 ± 0.00032 | 0.0442 ± 0.00091 | 0.0395 ± 0.0018 | 0.05653 ± 0.00029 | 0.0487 ± 0.0014 | 0.0476 ± 0.0012 | 0.0527 ± 0.0023 | 0.048 ± 0.0016 | 0.0798 ± 0.0039 | 0.0841 ± 0.008 | 0.133 ± 0.069
